PubChem BioAssay AID1159580 (chemical genetic matrix, 2015)
Hit rate of the full screen: of about 5,500 compounds, about 2,000 (36%) were called active. Not shown: some 18% with an inconclusive outcome. Rule as the data show it: active = normalized growth mostly below about 0.91 (no sharp cut-off); inconclusive = no clear call, values can overlap the other calls; inactive = mostly above about 0.92. The list shows a part of the results.

Assay: chemical genetic growth profiling, strain panel (AID 1159580);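 also: tested at 20 µM; growth read once vehicle control cultures reached saturation at 30 °C; 1 = growth at the plate median or of vehicle wells; lower values mean less growth of the strain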
Details: S. cerevisiae deletion strains, growth OD

Measured: normalized growth

Cc1cc(C(=O)N(c2ccccc2)C(C)C2CC2)c(Cl)cc1Cl (stereo unspecified)
inactive: locus YAR019C, strain CDC15, active compounds read low 0.987 | locus YBL105C, strain PKC1, active compounds read low 0.984 | locus YBR135W, strain CKS1, active compounds read low 0.984 | locus YBR136W, strain MEC1, active compounds read low 0.987 | locus YBR160W, strain CDC28, active compounds read low 0.991 | locus YDL017W, strain CDC7, active compounds read low 0.978 | locus YDL028C, strain MPS1, active compounds read low 0.982 | locus YDL101C, strain DUN1, active compounds read low 0.98 | locus YDL108W, strain KIN28, active compounds read low 0.978 | locus YDL132W, strain cdc53, active compounds read low 0.973 | locus YDL214C, strain PRR2, active compounds read low 0.955 | locus YDR052C, strain DBF4, active compounds read low 0.985 | locus YDR054C, strain cdc34, active compounds read low 0.966 | locus YDR226W, strain ADK1, active compounds read low 0.971 | locus YDR477W, strain SNF1, active compounds read low 0.942 | locus YER123W, strain YCK3, active compounds read low 0.943 | locus YER133W, strain GLC7, active compounds read low 0.938 | locus YFL009W, strain cdc4, active compounds read low 0.973 | locus YFL029C, strain CAK1, active compounds read low 0.984 | locus YFR003C, strain YPI1, active compounds read low 0.979 | locus YFR019W, strain FAB1, active compounds read low 0.968 | locus YFR028C, strain CDC14, active compounds read low 0.979 | locus YGR040W, strain KSS1, active compounds read low 0.944 | locus YGR052W, strain FMP48, active compounds read low 0.949 | locus YGR092W, strain DBF2, active compounds read low 0.989 | locus YHR079C, strain IRE1, active compounds read low 0.97 | locus YHR082C, strain KSP1, active compounds read low 0.99 | locus YHR205W, strain SCH9, active compounds read low 0.985 | locus YIL147C, strain SLN1, active compounds read low 0.983 | locus YJL095W, strain BCK1, active compounds read low 0.939 | locus YJL128C, strain PBS2, active compounds read low 0.92 | locus YJL157C, strain FAR1, active compounds read low 0.957 | locus YJR016C, strain ILV3, active compounds read low 0.976 | locus YJR066W, strain TOR1 (second series), active compounds read low 0.921 | locus YJR066W, strain TOR1, active compounds read low 1.03 | locus YKL048C, strain ELM1, active compounds read low 0.966 | locus YKL067W, strain YNK1, active compounds read low 0.955 | locus YKL101W, strain HSL1, active compounds read low 0.953 | locus YKL193C, strain SDS22, active compounds read low 0.977 | locus YKL203C, strain TOR2, active compounds read low 1.01 | locus YLR133W, strain CKI1, active compounds read low 0.965 | locus YLR403W, strain SFP1, active compounds read low 0.993 | locus YML070W, strain DAK1, active compounds read low 0.925 | locus YMR001C, strain CDC5, active compounds read low 0.982 | locus YMR205C, strain PFK2 (second series), active compounds read low 0.958 | locus YMR277W, strain FCP1, active compounds read low 0.972 | locus YNL006W, strain LST8, active compounds read low 0.989 | locus YNL020C, strain ARK1, active compounds read low 0.95 | locus YNL161W, strain CBK1, active compounds read low 0.979 | locus YNL183C, strain NPR1, active compounds read low 1.02 | locus YNL207W, strain RIO2, active compounds read low 0.978 | locus YNL222W, strain SSU72, active compounds read low 0.988 | locus YNL307C, strain MCK1 (second series), active compounds read low 0.941 | locus YOL078W, strain AVO1, active compounds read low 0.98 | locus YOL136C, strain PFK27, active compounds read low 0.936 | locus YOR061W, strain CKA2, active compounds read low 0.958 | locus YOR119C, strain RIO1, active compounds read low 1.02 | locus YOR231W, strain MKK1, active compounds read low 0.95 | locus YOR329C, strain SCD5, active compounds read low 0.984 | locus YPL031C, strain PHO85, active compounds read low 0.939 | locus YPL153C, strain RAD53, active compounds read low 0.921 | locus YPL204W, strain HRR25, active compounds read low 0.918 | locus YPL209C, strain IPL1, active compounds read low 0.985 | locus YPR025C, strain CCL1, active compounds read low 0.991 | locus YPR106W, strain ISR1, active compounds read low 0.982 | locus YPR111W, strain DBF20, active compounds read low 0.97 | strain NNK1, active compounds read low 0.976 | strain TSCII, active compounds read low 0.983
active: locus YHR030C, strain SLT2, active compounds read low 0.8 | locus YLR113W, strain HOG1, active compounds read low 0.808 | locus YPL256C, strain CLN2, active compounds read low 0.848
